{
  "source": "ChEMBL document CHEMBL3988442",
  "about": "“University of Dundee, Small-Polar-MMV Screening Library” (2021)",
  "note": "In all, about 48,000 compounds went through this assay and about 13,000 (27%) showed an effect of 50% or more. The list shows a part of the results.",
  "data": [
    {"test_system": "Wolbachia pipientis", "test": "Anti-Wolbachia Cell-Based Screen", "type": "functional", "set-up": "scale not given: in the data most compounds retested in dose-response had high values", "details": "5 µM", "units": {"Percent Effect": "%"}, "values": [
      {"smiles": "CNC(=O)Cc1ccc(-n2ccnc2-c2cccc(C(=O)O)c2)cc1", "Percent Effect": -25.18},
      {"smiles": "Cc1ccc(N2CCCN(C(=O)c3cc(Cl)c[nH]3)CC2)nn1", "Percent Effect": -5.212},
      {"smiles": "Cc1occc1C(=O)N1CC(C(=O)N2CCOCC2)C2(CCOCC2)C1", "note": "(stereo not given)", "Percent Effect": -11.45},
      {"smiles": "Cc1nc(C)n(CC(C)C(=O)N2CCC(N3CCC(O)CC3)CC2)n1", "note": "(stereo not given)", "Percent Effect": -19.51},
      {"smiles": "CCN1CCC2(CC1)c1nc[nH]c1CCN2S(C)(=O)=O", "Percent Effect": -21.15},
      {"smiles": "O=C1N(Cc2cccc(F)c2F)CCCC1(O)CN1CCCOCC1", "note": "(stereo not given)", "Percent Effect": -6.352},
      {"smiles": "Cc1nn(C)cc1CN1CCc2c(nc(-c3ccccn3)[nH]c2=O)C1", "Percent Effect": 96.61},
      {"smiles": "COCCN(CCOC)Cc1nc2c(cnn2C)c(=O)[nH]1", "Percent Effect": 107.8},
      {"smiles": "COc1cc(N2CCCC(c3nccn3Cc3cscn3)C2)nc(N)n1", "note": "(stereo not given)", "Percent Effect": 2.098},
      {"smiles": "COc1cc(CNC2CCc3nc(C)nn3C2)cc2c1OCCO2", "note": "(stereo not given)", "Percent Effect": 2.484},
      {"smiles": "Cc1nccn1C1CCCN(C(=O)c2ccc(N(C)C)nn2)C1", "note": "(stereo not given)", "Percent Effect": 121.5},
      {"smiles": "Cc1nc(CN2C[C@@H]3CCCO[C@@H]3[C@H](N(C)C(C)C)C2)cs1.O=C(O)C(F)(F)F.O=C(O)C(F)(F)F", "Percent Effect": -4.847},
      {"smiles": "Cc1occc1C(=O)N1C[C@@H]2CCCO[C@@H]2[C@H](NC(=O)CC2CC2)C1", "Percent Effect": 111.2},
      {"smiles": "O=C(Nc1ccc(-n2ccnc2)c(F)c1)C1CCN(C(=O)C2CC2)CC1", "Percent Effect": -14.41},
      {"smiles": "Cc1cccnc1CN1CCN(C[C@]2(O)CCCN3CCCC[C@@H]32)CC1", "Percent Effect": 4.951},
      {"smiles": "Cn1ccc(CN2CCN(CC3CC3)CC2)cc1=O", "Percent Effect": 107.4},
      {"smiles": "CN(C)c1ccc(C(=O)NCC2(c3ccccc3)CCOCC2)cc1", "Percent Effect": 9.489},
      {"smiles": "COC(C)(C)CC(C)NCc1nncn1C1CCCCC1", "note": "(stereo not given)", "Percent Effect": -17.97},
      {"smiles": "Cc1nn(C)c2c(NCCCn3cccn3)ncnc12", "Percent Effect": 1.711},
      {"smiles": "NC(=O)C1CCN(C(=O)CCSCc2ccc(Cl)c(Cl)c2)CC1", "Percent Effect": 148.4},
      {"smiles": "Cc1ccn(-c2ccc(C(=O)N3CCCC(C(N)=O)C3)cc2)n1", "note": "(stereo not given)", "Percent Effect": -6.024},
      {"smiles": "Cc1cccc(Cn2c3c(ccc2=O)CCN(Cc2ccoc2)CC3)n1.O=C(O)C(F)(F)F.O=C(O)C(F)(F)F", "Percent Effect": 0.1669},
      {"smiles": "O=C(CC1CC1)N1CCC2(CC1)CC(Oc1ccccc1)CO2", "note": "(stereo not given)", "Percent Effect": -7.215},
      {"smiles": "CCn1c(C2CCN(C(=O)c3cc(C4CC4)on3)CC2)nn(C)c1=O", "Percent Effect": 94.75},
      {"smiles": "CCNC(=O)CN(CC)C(=O)Cc1csc(C(C)C)n1", "Percent Effect": 11.15},
      {"smiles": "Cc1ccccc1CNC(=O)C1CCN(Cc2nccn2C)CC1", "Percent Effect": 101.3},
      {"smiles": "CC(C)c1cc(C(=O)NCC2CCCN(c3ncccn3)C2)n(C)n1", "note": "(stereo not given)", "Percent Effect": 135},
      {"smiles": "CS(=O)(=O)NC[C@]12COC[C@H]1CN(C(=O)c1ncccn1)C2", "Percent Effect": 4.055},
      {"smiles": "O=S(=O)(CCN1CCCCC1Cn1cncn1)c1ccccc1", "note": "(stereo not given)", "Percent Effect": 104.1},
      {"smiles": "Cc1cnn(CCNCc2nc(-c3ccccc3Cl)no2)c1", "Percent Effect": -13.51},
      {"smiles": "Cc1cccc(CNC2CCN(CCc3ccncc3)CC2)c1C", "Percent Effect": -28.44},
      {"smiles": "NC(=O)C1CCCN1Cc1cccc(NC(=O)c2ccsc2)c1", "note": "(stereo not given)", "Percent Effect": 23.54},
      {"smiles": "COc1ccccc1[C@@H]1CN(Cc2ccc3nsnc3c2)C[C@H]1C(=O)O", "Percent Effect": -7.505},
      {"smiles": "CC(C)c1nc2c(n1C)CCN(CC(=O)Nc1ccncc1)C2", "Percent Effect": 127.6},
      {"smiles": "Cc1cc(NCc2csc(-c3ccco3)n2)ccc1C(N)=O", "Percent Effect": -17.43},
      {"smiles": "Cn1cc(CN(C(=O)c2ccc3ncsc3c2)C2CC2)cn1", "Percent Effect": 77},
      {"smiles": "Cc1noc(C(C)C)c1C(=O)NCC(c1cccc(F)c1)N(C)C", "note": "(stereo not given)", "Percent Effect": -3.913},
      {"smiles": "CCNC(=O)C1(Cc2ccc(-c3ccccc3)cc2)CCCNC1", "note": "(stereo not given)", "Percent Effect": 160.5},
      {"smiles": "Cc1noc([C@@H]2C[C@@H]3CCN(CC4CCOCC4)C[C@H]3O2)n1.O=C(O)C(F)(F)F", "Percent Effect": 8.264},
      {"smiles": "CCN(CC)C(=O)c1ccc(-c2ccsc2)nc1C", "Percent Effect": 7.441},
      {"smiles": "CC(=O)N[C@H]1CCN2C(=O)[C@@H](Cc3c[nH]c4ccccc34)NC(=O)[C@H]12", "Percent Effect": -9.075},
      {"smiles": "Cc1cc(C(=O)N(CCN(C)C)Cc2ccc(Cl)cc2)no1", "Percent Effect": -11.55},
      {"smiles": "CCn1nccc1CN(C)C(=O)Cn1nc(C)c(C)c1C", "Percent Effect": 98.15},
      {"smiles": "O=C(Cn1cc(Cl)cn1)Nc1ccc2c(c1)OCO2", "Percent Effect": 1.967},
      {"smiles": "Cc1ccccc1N1CCN(C(=O)c2cscn2)C(C)C1", "note": "(stereo not given)", "Percent Effect": 6.365},
      {"smiles": "O=C(NCc1cc2n(n1)CCCN(Cc1ccc(Cl)s1)C2)C1CCC1", "Percent Effect": -18.59},
      {"smiles": "CS(=O)(=O)N1CCC(NC(=O)COc2ccc(Br)cc2Cl)CC1", "Percent Effect": 124.9},
      {"smiles": "CC(NCc1nnc2n1CCCC2)c1nc(-c2cccs2)no1", "note": "(stereo not given)", "Percent Effect": -0.8773},
      {"smiles": "NC(=O)CN(CC(=O)NCCc1c(F)cccc1F)C1CCCC1", "Percent Effect": 11.15},
      {"smiles": "Cc1cc(N2CCC3(CCC(=O)N(CC4CC4)C3)CC2)ncn1", "Percent Effect": 3.21},
      {"smiles": "CCOCCNC(=O)CCC1CCCO1", "note": "(stereo not given)", "Percent Effect": -23.31},
      {"smiles": "CN(C)S(=O)(=O)N1CCC(Cn2cccn2)CC1", "Percent Effect": 2.027},
      {"smiles": "N#Cc1ccc(OC2CCN(C(=O)c3ccc4c(c3)OCO4)CC2)nc1", "Percent Effect": -4.84},
      {"smiles": "Cc1nnc(N2C[C@H](C(=O)NCC3CC3)[C@@H]3CCO[C@@H]3C2)s1.O=C(O)C(F)(F)F", "Percent Effect": 0.08379},
      {"smiles": "CC1CCCN1C1CCN(C(=O)c2cccc(-c3ccoc3)c2)CC1", "note": "(stereo not given)", "Percent Effect": 2.618},
      {"smiles": "O=C(CCNS(=O)(=O)c1cccnc1)N1CCCCC1", "Percent Effect": -5.593},
      {"smiles": "COc1ccc(Br)c(C(=O)N2CCCC(c3nc(C)no3)C2)c1", "note": "(stereo not given)", "Percent Effect": -8.45},
      {"smiles": "Cc1nn(C)cc1CN(Cc1ccccn1)Cc1ccccc1Cl", "Percent Effect": 76.4},
      {"smiles": "CCn1c(C)cc(C(=O)NCc2cccc(NS(C)(=O)=O)c2)c1C", "Percent Effect": -5.652},
      {"smiles": "Cc1ccc(CS(=O)(=O)N2CC[C@H]3[C@H]2CCN3C)cc1", "Percent Effect": 6.881},
      {"smiles": "CCSCC(C)NCc1nncn1C1CCCCC1", "note": "(stereo not given)", "Percent Effect": -19.08},
      {"smiles": "CC1c2ncc(CN3CCN(C)CC3)n2CCN1CC1CC1.O=C(O)C(F)(F)F.O=C(O)C(F)(F)F.O=C(O)C(F)(F)F", "note": "(stereo not given)", "Percent Effect": -5.269},
      {"smiles": "CNCc1nc(-c2ccc3c(c2)OCO3)c[nH]1.Cl.Cl", "Percent Effect": -0.9226},
      {"smiles": "CCc1ccc(C2CCCN2C(=O)NCC(=O)NCC(C)C)o1", "note": "(stereo not given)", "Percent Effect": -83.92},
      {"smiles": "COCCCSc1ccc(NC(=O)Nc2cn[nH]c2)cc1", "Percent Effect": 3.134},
      {"smiles": "Cc1nc(C)c2c(n1)CCN(Cc1ccco1)CC2", "Percent Effect": -8.406},
      {"smiles": "Cc1cc(C(=O)Nc2cc(C3CC3)n[nH]2)c2c(C)nn(C)c2n1", "Percent Effect": 94.33},
      {"smiles": "Cc1ccccc1-c1noc(CNc2ccc(F)cc2OCCO)n1", "Percent Effect": 17.52},
      {"smiles": "CC(=O)Nc1ccc2c(c1)CN(C(=O)c1ccco1)CC2", "Percent Effect": 113.8},
      {"smiles": "CCc1nc(C)ncc1C(=O)N1CCCC(n2nc(C)nc2C)C1", "note": "(stereo not given)", "Percent Effect": -5.056},
      {"smiles": "CCN1Cc2ccccc2N(C(=O)C2CCC2)CCC1=O", "Percent Effect": 94.47},
      {"smiles": "CCN(CC)CCNC(=O)c1cc(C(C)C)nc(N2CCCC2)n1", "Percent Effect": 3.007},
      {"smiles": "O=C(O)C(F)(F)F.O=C(c1cnccn1)N1CCc2ncnc(-c3cccnc3)c2CC1", "Percent Effect": -7.804},
      {"smiles": "CCc1cn[nH]c1C1CCN(C(=O)c2cc(C#N)c(=O)[nH]c2C)CC1", "Percent Effect": 0.2267},
      {"smiles": "Cn1cccc1C(=O)N1CCCC2(CCCN2Cc2cccnc2)C1", "note": "(stereo not given)", "Percent Effect": 0.2442}
    ]}
  ]
}
